# Screens (PubChem BioAssay)
# GLP-1R agonist: activates the human GLP-1 receptor; actives 0.007% (n = 380,000); HEK293 GLP-1R CRE-luciferase, luminescence, 4-6 h; cells express a hypersensitive GLP-1R form; Potency, µM (highest dose often 45.6 µM), actives largely listed as activators; AID 624172; P43220
# Glioma ERSR ind: ER stress response induction in glioma | AID 602332 | actives 0.02% (n = 420,000) | Potency, µM, actives largely listed as activators | U87-MG GRP78 promoter luciferase reporter, 16 h; note: series mostly up to about 76 µM; nearly all actives have a fitted effect of over 35% in size
#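 ERSR induction read as luciferase luminescence (Bright-Glo, 10 min at room temperature) in stably transfected human U87-MG glioma cells exposed to compounds for 16 h, using GRP78 as sensor.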
# PTHR1 ag: activates the human parathyroid hormone receptor PTHR1. HEK293 GP2 PTHR1 cells, GloSensor cAMP luminescence, 1 h. Potency, µM (top dose mostly 115 µM), most hits filed as activators. actives 0.075% (n = 410,000). Q03431; note: nearly all actives have a fitted effect of over 55% in size
#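 HEK-293-derived GP2 cells expressing PTHR1 and a GloSensor cAMP reporter, 3,000/well, plated overnight, given luciferin plus IBMX (each 0.5 mM as added) for 1 h at 37 °C, then compound for 1 h at 37 °C. Luminescence was read after 15 min at room temperature.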
# ALOX12 inh: inhibitors of human 12S-lipoxygenase ALOX12. actives 1.1% (n = 580,000). purified 12hLO, xylenol orange hydroperoxide absorbance. AID 1671190. P18054. Potency, µM (doses to about 108 µM), most hits filed as inhibitors
#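 Hydroperoxide product was detected by ferrous iron/xylenol orange as the 573 to 405 nm absorbance ratio. Arachidonic acid at 40 uM (final) was turned over for 30 min at room temperature by 150 nM human 12hLO, pH 7.0 Hepes buffer, after 15 min compound preincubation.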
# GLS inh: inhibitors of human glutaminase (GLS) | O94925 | actives 0.21% (n = 410,000) | Potency, µM (top dose mostly 45.5 µM), actives largely listed as inhibitors | GLS enzymatic activity, qHTS titration
# Target sequence (O94925 whole entry, looked up): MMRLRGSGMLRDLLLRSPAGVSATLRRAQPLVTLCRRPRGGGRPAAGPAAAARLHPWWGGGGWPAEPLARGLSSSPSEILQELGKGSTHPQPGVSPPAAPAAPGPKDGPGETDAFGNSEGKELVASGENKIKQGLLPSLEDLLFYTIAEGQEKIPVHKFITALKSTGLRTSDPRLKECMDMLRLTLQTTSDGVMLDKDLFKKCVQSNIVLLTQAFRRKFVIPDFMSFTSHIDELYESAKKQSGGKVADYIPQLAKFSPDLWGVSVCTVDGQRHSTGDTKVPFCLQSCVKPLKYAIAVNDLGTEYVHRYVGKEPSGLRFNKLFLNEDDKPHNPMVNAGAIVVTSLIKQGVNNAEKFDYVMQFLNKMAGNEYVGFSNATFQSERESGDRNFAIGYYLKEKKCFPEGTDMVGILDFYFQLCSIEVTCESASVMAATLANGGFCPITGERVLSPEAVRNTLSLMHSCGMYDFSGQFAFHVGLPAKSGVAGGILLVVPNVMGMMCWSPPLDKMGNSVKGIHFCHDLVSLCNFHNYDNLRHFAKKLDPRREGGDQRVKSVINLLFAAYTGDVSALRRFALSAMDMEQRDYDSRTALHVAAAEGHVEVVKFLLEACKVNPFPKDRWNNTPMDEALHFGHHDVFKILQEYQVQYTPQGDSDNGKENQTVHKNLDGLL
#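 Two-point fluorescence kinetic (t0, 30 min RT) for hKGA; glutamate detected via glutamate oxidase–HRP–Amplex Red. Substrate: 1 mM L-glutamine solution; buffer 45 mM KH2PO4, pH 8.2.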
# GLP1R inv ag: acts as inverse agonist at human GLP-1 receptor; AID 624417; actives 1.6% (n = 410,000); HEK293 GLP-1R CRE-luciferase, luminescence, 24 h; GLP-1R form is constitutively active; Potency, µM (series often up to 38.3 µM), usual class: inhibitors; P43220; note: nearly all actives have a fitted effect of over 55% in size
#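 HEK293 cells stably co-expressing a cAMP-responsive luciferase reporter and constitutively active GLP-1R were seeded, incubated 12 h, then exposed to compounds for 24 h at 37 C. Luminescence was read 12 min after detection reagent; inverse agonists lower signal.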
# Numbers stand for hits; . = inactive; ? = inconclusive; / = no result shown; ! = not confirmed by another sample; [ ] = dose if it differs, or a comment. Shown are actives, neighbours in structure and some others; about 2.3% of the full set was active somewhere. Calls come from the whole dose curve; as a rule, active = well fitted curve in the direction sought with a large enough effect; inconclusive = small, poorly fitted or top-dose-only effect, or another doubt; inactive = no such curve, though single readings can be large; an effect the other way counts as inactive or inconclusive.
SMILES,GLP-1R agonist,Glioma ERSR ind,PTHR1 ag,ALOX12 inh,GLS inh,GLP1R inv ag
Cc1ccc(S(=O)(=O)NCCc2csc(-c3ccc(Cl)cc3)n2)cc1,.,.,.,?,.,?
COc1ccc(Oc2c(C)oc3cc(OCC(=O)c4ccccc4)ccc3c2=O)cc1,/,/,/,.,/,/
COc1cccc(NC(=O)CN(C)C(=O)c2ccc(-c3ccccc3Cl)o2)c1,.,.,.,?,.,8.9µM
COc1cc(/C=N/NC(=O)c2cccc(S(=O)(=O)N3CCCC3)c2)ccc1O,.,.,.,.,?,.
Cc1ccc(S(=O)(=O)N2C/C=C\CN(S(=O)(=O)c3ccccc3Br)CC2)cc1,.,.,.,.,.,10µM
CN1CCN(CCNC(=O)c2ccc3nc(-c4ccc(F)cc4)c(-c4ccc(F)cc4)nc3c2)CC1,.,.,.,.,.,5.6µM
COc1cccc(C2CC(c3ccc(Br)cc3)=NN2C(=O)c2ccncc2)c1OC (configuration not stated),.,.,.,.,.,10µM
CCCCNC(=S)NCC(c1ccccc1)c1c[nH]c2ccccc12 (configuration not stated),.,.,.,44.7µM,.,?
Cc1ccc(C(=O)O)cc1NC(=S)NC(=O)Cc1ccccc1,.,.,.,?,.,.
Cc1ccc(-c2ncc(C(=O)NCCN(C)C3CCCCC3)c(-c3ccncc3)n2)cc1,/,/,/,.,/,/
O=C1NC2(CCN(CC3CCCCC3)CC2)COc2ccccc21,/,/,/,63.1µM,/,/
Cc1cc(Cn2cc3c4c(cccc42)[C@H](CC(C)C)N[C@H](C(=O)NCc2ccco2)C3)no1,/,/,/,.,/,/
CCc1ccc(OCC(=O)NC(NC(=S)Nc2ccccc2C)C(Cl)(Cl)Cl)cc1 (configuration not stated),.,.,.,.,.,?
Nc1nc2c(s1)C(c1ccc(Br)cc1)CC(=O)N2 (configuration not stated),/,/,/,.,/,/
CCCC(=O)N1c2ccccc2C(=C2SC(C(=O)OC)=C(C(=O)OC)S2)C(=S)C1(C)C,.,.,.,22µM,.,.
COC(=O)C1=C(C)N=C2SC(C#N)=C(N)N2C1c1ccc(OCc2ccccc2)cc1 (configuration not stated),.,.,?,.,.,5µM
CNC(=S)N/N=C/c1c2ccccc2c(Cl)c2ccccc12,.,.,.,?,.,7.9µM
Cc1cc(C)cc(-n2nnnc2SCC(=O)N(C)c2ccccc2C(=O)NCc2ccco2)c1,/,/,/,.,/,/
Cc1ccc(-c2csc3nc[nH]c(=S)c23)cc1C,.,.,.,28µM,?,?
COc1ccc([C@H]2CC(=O)C[C@@H](CCn3cc(-c4ccccc4)nn3)O2)cc1,.,/,.,10µM,.,.
OC(CNc1ccccc1)COc1ccc(OCC(O)CNc2ccccc2)cc1 (configuration not stated),.,.,.,.,.,6.3µM
CCC(=O)N1Cc2ccccc2CC2(CCN(Cc3ccc(O)cc3)C2)C1 (configuration not stated),/,/,/,.[6.33 µM],/,/
N#Cc1ccc(CSc2nnc(-c3c[nH]c4ccccc34)n2-c2ccccc2)cc1,.,.,.,.,.,6.3µM
COc1ccc2oc(C(=O)Nc3ccccc3OC)cc(=O)c2c1,/,/,/,.,/,/
Cc1ccc(Cc2c(-c3ccc(Cl)cc3)nc3cc(C)c(Br)c(C)n23)cc1,.,.,.,8.9µM,.,?
CC1CCN(c2oc(-c3ccc([N+](=O)[O-])cc3)nc2C#N)CC1,/,/,/,.,/,/
Cn1ncc2c(SCc3nc4ccccc4n3C(F)F)ncnc21,/,/,/,.,/,/
Cc1cc(C)n(-c2nc3ccccc3nc2Nc2ccc(Cl)cc2)n1,/,/,/,.,/,/
